The source made the active and inactive calls. Unless noted, no rule for the calls is given here.
Tests used:
[1] = resazurin metabolic signal in HepG2 cells – cell-based, resazurin fluorescence, 24 h, PK04 Diversity Set, profiling panel (AID 1172); settings: HepG2 viability, higher = more signal; also: test concentration not given here
[2] = budding yeast growth changes without added modifier – OD600, strain BY4716, 24 h, basal condition, primary screen (AID 1173); settings: S. cerevisiae BY4716 growth, OD600, 24 h; higher = more signal, called active from +8 up or from −8 down
[3] = viability profiling in MM1S myeloma cells – cell-based, resazurin fluorescence, basal, 24 h, PK04 Diversity Set, profiling panel (AID 1174); settings: higher = more signal, called active from +8 up or from −8 down;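 also: MM1S multiple myeloma cell line; test concentration not given here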
[4] = biological target: Dihydroorotate dehydrogenase (quinone), mitochondrial (Plasmodium falciparum (isolate 3D7)) (UniProt Q08210); assay: inhibition of P. falciparum DHODH – biochemical, C-terminal His tag, absorbance 600 nm, primary screen (AID 1175); settings: PfDHODH enzyme, DCIP absorbance 600 nm; higher = more signal, called active from +8 up or from −8 down;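 also: recombinant parasite enzyme with a five histidine tag at its C terminus; test concentration not given here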
Dihydroorotate dehydrogenase (quinone), mitochondrial (Plasmodium falciparum (isolate 3D7)), sequence (Q08210 whole entry, looked up): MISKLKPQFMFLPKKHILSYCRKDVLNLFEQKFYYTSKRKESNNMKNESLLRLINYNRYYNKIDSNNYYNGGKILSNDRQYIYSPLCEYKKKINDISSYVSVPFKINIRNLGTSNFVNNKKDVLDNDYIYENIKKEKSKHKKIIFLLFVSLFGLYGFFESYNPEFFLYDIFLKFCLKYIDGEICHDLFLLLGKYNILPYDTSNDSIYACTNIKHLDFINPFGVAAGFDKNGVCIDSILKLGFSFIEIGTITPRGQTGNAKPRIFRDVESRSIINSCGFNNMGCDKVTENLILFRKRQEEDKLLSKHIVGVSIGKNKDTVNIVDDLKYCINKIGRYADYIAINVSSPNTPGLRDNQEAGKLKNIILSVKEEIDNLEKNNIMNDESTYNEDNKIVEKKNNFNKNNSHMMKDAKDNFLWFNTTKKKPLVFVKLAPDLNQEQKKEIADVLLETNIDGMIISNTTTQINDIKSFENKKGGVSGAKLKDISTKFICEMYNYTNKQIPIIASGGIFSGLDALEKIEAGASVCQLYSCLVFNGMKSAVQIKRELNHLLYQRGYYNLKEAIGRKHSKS

[5] = inhibition of PAO1 biofilm formation – strain PAO1, LB-PBS medium, absorbance 600 nm, primary screen (AID 1176); also: test concentration not given here; settings: P. aeruginosa PAO1 growth/biofilm, A600, 12 h; higher = more signal
[6] = growth modulation of vineyard yeast isolate – strain RM11-1a, OD600, basal, 24 h, primary screen (AID 1177);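 also: cultures grown under basal conditions with no added stressor; test concentration not given here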; settings: S. cerevisiae RM11-1a growth, OD600, 24 h; higher = more signal, called active from +8 up or from −8 down
[7] = growth of efflux-deficient E. coli DRC39 – strain DRC39, OD650, 24 h, E. coli filamentation inducers, primary screen (AID 1178);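 also: growth measured as culture turbidity by optical density at 650 nm; test concentration not given here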; settings: E. coli DRC39 acrAB, higher = more signal, called active from +8 up or from −8 down
[8] = growth of efflux-deficient E. coli DRC39 – strain DRC39, OD650, 48 h, E. coli filamentation inducers, primary screen (AID 1179);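 also: screen aims at cell division blockers that make cells filament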; settings: E. coli DRC39 delta-acrAB growth, higher = more signal, called active from +8 up or from −8 down
[9] = viability profiling in RPMI8226 myeloma cells – cell-based, resazurin fluorescence, basal, 24 h, PK04 Diversity Set, profiling panel (AID 1180); settings: higher = more signal;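 also: RPMI8826 multiple myeloma cell line at 5000 cells per well; test concentration not given here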
[10] = biological target: E3 ubiquitin-protein ligase XIAP (Homo sapiens) (UniProt P98170); assay: small molecules binding XIAP protein – biophysical, small-molecule microarray, fluorescence 635 nm, primary screen (AID 1181); settings: higher = more signal;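 also: score merges 667 nm emission and signal to noise over triplicate slides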
E3 ubiquitin-protein ligase XIAP (Homo sapiens), sequence (P98170 whole entry, looked up): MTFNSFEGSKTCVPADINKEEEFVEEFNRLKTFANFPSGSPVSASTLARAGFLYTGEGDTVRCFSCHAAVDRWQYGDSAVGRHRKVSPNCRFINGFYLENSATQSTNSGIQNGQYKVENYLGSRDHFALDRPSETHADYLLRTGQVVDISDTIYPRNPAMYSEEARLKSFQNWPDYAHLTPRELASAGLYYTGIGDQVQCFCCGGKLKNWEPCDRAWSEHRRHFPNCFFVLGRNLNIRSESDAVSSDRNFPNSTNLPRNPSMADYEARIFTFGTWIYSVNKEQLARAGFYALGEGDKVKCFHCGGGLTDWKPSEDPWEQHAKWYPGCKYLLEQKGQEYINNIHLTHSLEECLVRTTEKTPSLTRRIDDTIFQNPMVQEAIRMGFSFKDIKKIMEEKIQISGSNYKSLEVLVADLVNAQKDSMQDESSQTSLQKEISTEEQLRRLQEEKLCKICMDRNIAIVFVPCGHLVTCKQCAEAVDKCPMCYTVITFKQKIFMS

SMILES	z-score [1]	z-score [2]	z-score [3]	composite z-score [4]	z-score [5]	z-score [6]	z-score [7]	z-score [8]	z-score [9]	composite z-score [10]
COc1ccc([Si](C)(C)[C@@H]2[C@@H](CC(=O)N3Cc4ccccc4C[C@H]3CO)O[C@]3(C(=O)N(Cc4ccc(N5CCOC5=O)cc4)c4ccccc43)[C@H]2C)cc1	-0.231	-0.678 (inactive)	-1.49 (inactive)	-0.836 (inactive)	1.18 (inactive)	0.455 (inactive)	0.868 (inactive)	0.465 (inactive)	-0.504	0.0049
CCCN1C(=O)[C@@]2(c3ccc([N+](=O)[O-])cc3)CC(=O)N(CC34CC5CC(CC(C5)C3)C4)[C@@H]2c2ccc(CO)cc21	-0.113	-0.547 (inactive)	-0.148 (inactive)	-4.78 (inactive)	0.186 (inactive)	-0.664 (inactive)	0.2 (inactive)	-0.255 (inactive)	-0.559	0.0666
COc1ccc(C(O)C2C=CC3C(=O)N(C)C(=O)C3N2N(c2ccccc2)c2ccccc2)cc1 (stereo not given)	-0.326	0.405 (inactive)	-1.61 (inactive)	-0.472 (inactive)	0.971 (inactive)	0.279 (inactive)	-0.41 (inactive)	0.0882 (inactive)	-1.29	-0.0772
O=C(NCC(O)CO)C1N=C(c2ccc(OCCCO)cc2)N(c2ccccc2)O1 (stereo not given)	-0.664	-0.732 (inactive)	-0.783 (inactive)	-0.568 (inactive)	-1.41 (inactive)	-0.406 (inactive)	0.015 (inactive)	-0.003 (inactive)	-1	-0.142
C=CCOC(=O)[C@@H]1[C@H]2C(=O)O[C@H](c3ccccc3)[C@H](c3ccccc3)N2[C@H](c2ccc(OCCOC(=O)[C@H]3C[C@H]4C(=O)NCC(=O)N4[C@H]3c3cccc(OCCO)c3)cc2)[C@@]12C(=O)Nc1ccc(I)cc12	-0.155	1.87 (inactive)	-0.0681 (inactive)	0.131 (inactive)	3.08 (inactive)	1.08 (inactive)	0.0109 (inactive)	0.312 (inactive)	-1.09	-0.117
COc1ccc([Si](C)(C)[C@H]2[C@H](CCO)O[C@@]3(C(=O)N(Cc4cccc(N5C(=O)c6ccccc6Oc6ccccc65)c4)c4ccccc43)[C@@H]2C)cc1	-1.86	-0.653 (inactive)	-2.97 (inactive)	0.75 (inactive)	1.01 (inactive)	3.62 (inactive)	1.42 (inactive)	0.597 (inactive)	-4.05	-0.115
CC1CC/C=C\[C@H]2OC34C=CCN(CCN5CCOCC5)C(=O)[C@H]3N(CCCO)C(=O)[C@@H]4C2C(=O)O1 (stereo not given in full)	-0.505	0.356 (inactive)	-0.431 (inactive)	0.199 (inactive)	0.233 (inactive)	0.296 (inactive)	-0.47 (inactive)	-0.496 (inactive)	-0.479	0.158
CC1CC/C=C\[C@H]2OC34C=CCN(c5ccc(Cl)cc5)C(=O)[C@H]3N(CCCCCCO)C(=O)[C@]4(C)C2C(=O)O1 (stereo not given in full)	0.25	-0.257 (inactive)	0.722 (inactive)	-1.1 (inactive)	-0.801 (inactive)	0.268 (inactive)	0.251 (inactive)	0.732 (inactive)	0.485	1.65
CCOC(=O)C[C@H]1[C@H](OC(=O)Cc2ccc3c(c2)OCO3)[C@@H](NC(=O)Cc2ccc(OC)cc2)c2cc(OCCCO)ccc2N1C(=O)Cc1ccc(OC)cc1	-0.354	-0.605 (inactive)	0.594 (inactive)	-1.72 (inactive)	0.501 (inactive)	-1.62 (inactive)	1.44 (inactive)	1.94 (inactive)	1.02	-0.207
COC(=O)C(CC#Cc1ccc2c(c1)[C@]1(C(=O)N2)[C@H](c2ccc(OCCO)cc2)N2[C@H](c3ccccc3)[C@H](c3ccccc3)OC(=O)[C@H]2[C@@H]1C(=O)N1CCCCCCC1)C(=O)OC	-0.198	1.12 (inactive)	-0.223 (inactive)	0.365 (inactive)	2.9 (inactive)	1.3 (inactive)	-0.8 (inactive)	0.136 (inactive)	-1.02	0.997
CC1CC/C=C\[C@H]2OC34C=CCN(c5ccc6ccccc6c5)C(=O)[C@H]3N(C(C)CO)C(=O)[C@@H]4C2C(=O)O1 (stereo not given in full)	-0.0727	-0.36 (inactive)	-0.304 (inactive)	0.631 (inactive)	-0.236 (inactive)	0.853 (inactive)	0.0825 (inactive)	0.509 (inactive)	0.762	-0.208
COCCOC(=O)N1C(=O)[C@@]2(c3cc(C#CCC(C(=O)OC)C(=O)OC)ccc31)[C@H](c1ccc(O)cc1)N1[C@H](c3ccccc3)[C@H](c3ccccc3)OC(=O)[C@H]1[C@@H]2C(=O)Nc1nc2ccccc2s1	0.623	-0.146 (inactive)	-1.05 (inactive)	-1 (inactive)	0.321 (inactive)	0.559 (inactive)	-0.709 (inactive)	-0.961 (inactive)	-0.157	-0.138
COCCOC(=O)N1C(=O)[C@@]2(c3cc(C#CCC(C(=O)OC)C(=O)OC)ccc31)[C@H](C(N)=O)[C@H]1C(=O)O[C@H](c3ccccc3)[C@H](c3ccccc3)N1[C@@H]2c1ccc(O)cc1	-0.0776	2.28 (inactive)	-2.92 (inactive)	-0.667 (inactive)	6.87 (inactive)	3.96 (inactive)	0.714 (inactive)	0.537 (inactive)	-4.48	0.0727
COc1ccc([Si](C)(C)[C@H]2[C@H](CC(=O)N3Cc4ccccc4C[C@H]3CO)O[C@@]3(C(=O)N(C)c4ccccc43)[C@@H]2C)cc1	-0.894	-3.38 (inactive)	-1.97 (inactive)	-1.45 (inactive)	-0.695 (inactive)	0.0745 (inactive)	-1.44 (inactive)	-1.38 (inactive)	-2.06	0.119
CN1C(=O)C2C=CC(C(O)c3ccc(-c4ccccc4)s3)N(NC(=O)OC(C)(C)C)C2C1=O (stereo not given)	-0.807	0.537 (inactive)	-0.629 (inactive)	0.63 (inactive)	1.08 (inactive)	0.432 (inactive)	0.28 (inactive)	-0.0168 (inactive)	-0.694	-0.162
O=C(NCCN1CCOCC1)[C@@H]1c2ccccc2C(=O)N(Cc2ccccc2C(F)(F)F)[C@H]1c1ccc(CO)cc1	0.846	-0.139 (inactive)	1.17 (inactive)	-0.899 (inactive)	-0.342 (inactive)	-0.276 (inactive)	0.394 (inactive)	0.192 (inactive)	1.44	0.0487
C=CCOC(=O)[C@@H]1[C@H]2C(=O)O[C@H](c3ccccc3)[C@H](c3ccccc3)N2[C@H](c2ccc(OCCOC(=O)[C@H]3C[C@H]4C(=O)N5CCC[C@H]5C(=O)N4[C@H]3c3cccc(OCCO)c3)cc2)[C@@]12C(=O)Nc1ccc(I)cc12	0.0829	2.04 (inactive)	-0.273 (inactive)	0.0219 (inactive)	3.81 (inactive)	1.89 (inactive)	-0.0055 (inactive)	-0.365 (inactive)	-0.166	0.0003
COC(=O)[C@@]1(Cc2ccccc2)[C@H]2c3cc(C(=O)N(C)C)n(Cc4ccc(S(C)(=O)=O)cc4)c3C[C@H]2CN1C(=O)c1ccccc1	-1.17	1.33 (inactive)	-2.74 (inactive)	-0.316 (inactive)	1.47 (inactive)	0.879 (inactive)	-1.1 (inactive)	-1.28 (inactive)	-0.668	0.291
CCCCN1CC=CC23O[C@@H]4/C=C\CCCOC(=O)C4[C@H]2C(=O)N(C(CO)C(C)C)[C@@H]3C1=O (stereo not given in full)	-0.101	0.259 (inactive)	-0.289 (inactive)	-1.4 (inactive)	-0.0432 (inactive)	-0.427 (inactive)	0.116 (inactive)	-0.091 (inactive)	-0.235	-0.0393
COC(=O)C1(Cc2ccccc2)C=C2C(=C(C)C(=O)C2C)CN1 (stereo not given)	-0.896	1.1 (inactive)	-0.86 (inactive)	-1.98 (inactive)	0.452 (inactive)	-0.527 (inactive)	0.858 (inactive)	1.2 (inactive)	-0.625	-0.168

Reference: PubChem BioAssay
